Measured values taken from PubChem BioAssay (Tox21).
Results filed as inconclusive are left out. The source made the active and inactive calls. Unless noted, the call rests on the fitted dose curve.

What was measured:
[1] = Nuclear factor erythroid 2-related factor 2/antioxidant responsive element (Nrf2/ARE) small molecule agonists: qHTS cell viability counter screen in human keratinocytes (AID 1919968; active means well fitted curve in the direction sought with a large enough effect in the repeat runs; an effect the other way counts as inactive or inconclusive; further: nearly all actives have a fitted effect of over 55% in size; further: potency means the concentration at half of the fitted maximal effect)
Method in brief: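 KeratinoSens cells (HaCaT keratinocytes stably carrying an ARE-luciferase reporter) were seeded at 1,500 cells/well and rested 5 h at 37 C/5% CO2. They were then exposed to compounds in DMSO for 23 h. Viability was read by CellTiter-Fluor fluorescence after 1 h.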

[2] = Nuclear factor erythroid 2-related factor 2/antioxidant responsive element (Nrf2/ARE) small molecule agonists: luciferase reporter gene qHTS assay in human keratinocytes (AID 1919969); further: nearly all actives have a fitted effect of over 35% in size; further: potency means the concentration at half of the fitted maximal effect
[3] = target: Gonadotropin-releasing hormone receptor (Homo sapiens) (UniProt P30968); test: Human gonadotropin-releasing hormone receptor (GnRHR) small molecule agonists, calcium flux assay in GnRHR-HEK293 cells (AID 1920063); further: nearly all actives have a fitted effect of over 35% in size
Gonadotropin-releasing hormone receptor (Homo sapiens), sequence (P30968 whole entry, looked up): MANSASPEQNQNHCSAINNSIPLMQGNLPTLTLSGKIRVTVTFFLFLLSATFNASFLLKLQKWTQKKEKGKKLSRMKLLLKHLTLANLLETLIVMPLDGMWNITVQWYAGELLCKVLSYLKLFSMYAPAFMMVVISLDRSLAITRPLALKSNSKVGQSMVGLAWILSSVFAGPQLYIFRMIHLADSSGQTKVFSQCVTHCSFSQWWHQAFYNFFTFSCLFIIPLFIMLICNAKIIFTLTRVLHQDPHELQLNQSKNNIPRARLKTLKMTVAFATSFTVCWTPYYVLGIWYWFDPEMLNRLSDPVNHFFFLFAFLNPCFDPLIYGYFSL
Method in brief: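 HEK293 cells stably expressing human GnRHR were plated 18 h at 37 °C, loaded with calcium dye 1 h at 37 °C, then given compound in agonist mode; fluorescence (Ex/Em 480/540) read kinetically for 3 min at 1 s intervals.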

[4] = G protein-coupled receptor (GPCR) small molecule agonists, calcium flux assay: HEK293 wild type cell line counter screen (AID 1920065)
Method in brief: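 Cells were plated and cultured 18 h at 37 C/5% CO2, then loaded with calcium dye for 1 h at 37 C. Compounds in DMSO were pin-transferred in agonist mode, and fluorescence (Ex/Em 480/540) was read kinetically for 3 min at 1 s intervals.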

[5] = p53 small molecule agonists, cell-based qHTS assay with human liver microsomes (AID 1963577);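 further: p53 response element beta-lactamase reporter cells with liver microsomes plus NADPH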
Method in brief: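 In this qHTS, p53 response-element beta-lactamase cells receive test compound together with a microsome/NADPH activating system (0.5 mg/mL final each) and are incubated 16 h at 37 C before LiveBLAzer fluorescence detection.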

[6] = p53 small molecule agonists, cell-based qHTS assay with human liver microsomes: qHTS cell viability counter screen (AID 1963579); further: nearly all actives have a fitted effect of over 45% in size; further: potency means the concentration at half of the fitted maximal effect
Method in brief: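 Metabolically activated exposure: compounds, human liver microsomes and NADPH (0.5 mg/mL final apiece) were added to p53RE-bla cells seeded 5 h earlier, left 16 h at 37 C, and then assessed for viability by CellTiter-Glo luminescence.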

[7] = p53 small molecule agonists, cell-based qHTS assay with rat liver microsomes: qHTS cell viability counter screen (AID 1963580); further: nearly all actives have a fitted effect of over 45% in size
Method in brief: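 HCT-116 p53RE-bla, 4,000 cells/well, 5 h pre-incubation; cpd + rat liver microsomes 0.5 mg/mL + NADPH 0.5 mg/mL (final); 16 h, 37 C; CellTiter-Glo, 30 min RT; luminescence.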

[8] = p53 small molecule agonists, cell-based qHTS assay: qHTS cell viability counter screen (AID 1963581); further: nearly all actives have a fitted effect of over 45% in size; further: potency means the concentration at half of the fitted maximal effect
Method in brief: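 p53RE-bla HCT-116 cells were exposed to compounds for 16 h at 37 C; after the beta-lactamase FRET read in the same wells, CellTiter-Glo was added and luminescence (intracellular ATP) read after 30 min at room temperature.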

[9] = target: 5-hydroxytryptamine receptor 2A (Homo sapiens) (UniProt P28223); test: 5-hydroxytryptamine receptor 2A (HTR2A) small molecule agonists, cell-based qHTS assay (AID 1963587); further: nearly all actives have a fitted effect of over 30% in size; further: potency means the concentration at half of the fitted maximal effect
5-hydroxytryptamine receptor 2A (Homo sapiens), sequence (P28223 whole entry, looked up): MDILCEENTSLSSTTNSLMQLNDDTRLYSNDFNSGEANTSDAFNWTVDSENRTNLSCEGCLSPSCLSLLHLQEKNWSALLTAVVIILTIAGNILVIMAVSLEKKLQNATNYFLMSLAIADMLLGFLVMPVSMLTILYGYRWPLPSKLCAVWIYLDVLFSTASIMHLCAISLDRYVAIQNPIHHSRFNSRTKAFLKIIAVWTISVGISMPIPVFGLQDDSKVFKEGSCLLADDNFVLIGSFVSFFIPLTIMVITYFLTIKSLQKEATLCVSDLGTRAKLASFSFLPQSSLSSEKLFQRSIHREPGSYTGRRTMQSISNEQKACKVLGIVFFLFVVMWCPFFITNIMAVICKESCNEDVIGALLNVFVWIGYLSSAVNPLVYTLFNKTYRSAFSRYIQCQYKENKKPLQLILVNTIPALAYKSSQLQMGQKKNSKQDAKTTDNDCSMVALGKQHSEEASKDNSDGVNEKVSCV
Method in brief: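 Kinetic calcium-flux fluorescence (2 min, 1 sec intervals) after compound addition in agonist mode. HTR2A-CHO cells were cultured 18 h, then dye-loaded 1 h at 37 C.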

[10] = target: Muscarinic acetylcholine receptor M1 (Homo sapiens) (UniProt P11229); test: Cholinergic receptor muscarinic 1 (CHRM1) small molecule antagonists, cell-based qHTS assay (AID 1963588); further: nearly all actives have a fitted effect of over 40% in size; further: potency means the concentration at half of the fitted maximal effect
Muscarinic acetylcholine receptor M1 (Homo sapiens), sequence (P11229 whole entry, looked up): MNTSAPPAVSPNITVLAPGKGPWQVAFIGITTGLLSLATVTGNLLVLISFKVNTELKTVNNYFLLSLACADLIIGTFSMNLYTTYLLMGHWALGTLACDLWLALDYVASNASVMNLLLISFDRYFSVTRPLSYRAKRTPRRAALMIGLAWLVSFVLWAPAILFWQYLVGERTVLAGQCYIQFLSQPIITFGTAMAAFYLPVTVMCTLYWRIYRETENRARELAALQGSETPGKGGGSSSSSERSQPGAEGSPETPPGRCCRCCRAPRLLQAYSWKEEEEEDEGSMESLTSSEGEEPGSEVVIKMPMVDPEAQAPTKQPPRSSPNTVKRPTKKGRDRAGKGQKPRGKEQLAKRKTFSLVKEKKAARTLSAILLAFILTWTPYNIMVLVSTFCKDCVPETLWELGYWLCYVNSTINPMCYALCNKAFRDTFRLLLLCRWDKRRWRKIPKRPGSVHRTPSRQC
Method in brief: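 CHRM1-CHO calcium-flux assay, antagonist mode. Cells were seeded 18 h, dye-loaded 1 h at 37 C and given compound for 5 min at RT, then acetylcholine was added at 50nM. FDSS fluorescence was read 3 min; 15 concentrations, three runs.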

[11] = target: Muscarinic acetylcholine receptor M1 (Homo sapiens) (UniProt P11229); test: Cholinergic receptor muscarinic 1 (CHRM1) small molecule agonists, cell-based qHTS assay (AID 1963589); further: nearly all actives have a fitted effect of over 35% in size
Method in brief: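 CHO cells stably expressing human CHRM1, seeded 18 h at 37 C/5% CO2, dye-loaded 1 h at 37 C, then given compound in agonist mode; intracellular calcium fluorescence read kinetically at 1 s intervals. Fifteen concentrations, three independent runs.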

[12] = target: Beta-2 adrenergic receptor (Homo sapiens) (UniProt P07550); test: Adrenergic beta2 receptor (ADRB2) small molecule antagonists, cell-based qHTS assay (AID 1963592); further: series mostly up to about 92 µM; nearly all actives have a fitted effect of over 50% in size
Beta-2 adrenergic receptor (Homo sapiens), sequence (P07550 whole entry, looked up): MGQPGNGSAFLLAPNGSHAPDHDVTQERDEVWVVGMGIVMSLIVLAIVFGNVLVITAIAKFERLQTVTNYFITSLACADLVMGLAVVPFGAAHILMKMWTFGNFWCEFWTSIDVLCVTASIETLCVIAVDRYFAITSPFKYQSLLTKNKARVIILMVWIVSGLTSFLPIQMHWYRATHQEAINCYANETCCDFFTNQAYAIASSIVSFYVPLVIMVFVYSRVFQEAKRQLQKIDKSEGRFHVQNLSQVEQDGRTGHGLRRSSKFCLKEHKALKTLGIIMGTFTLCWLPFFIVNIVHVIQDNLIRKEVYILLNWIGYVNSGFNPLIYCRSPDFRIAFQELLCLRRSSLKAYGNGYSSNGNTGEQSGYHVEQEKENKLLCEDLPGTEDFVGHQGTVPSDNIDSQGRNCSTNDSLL
Method in brief: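 Cells (CHO, stable ADRB2 overexpression) incubated 18-20hr at 37C; compounds added from DMSO; agonist mix (1nM isoproterenol, 100uM IBMX, 25uM Ro-20-1724) added; 0.5hr RT; d2-cAMP and anti-cAMP-cryptate added; 1hr RT; 665/615 nm read.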

[13] = target: 5-hydroxytryptamine receptor 2A (Homo sapiens) (UniProt P28223); test: 5-hydroxytryptamine receptor 2A (HTR2A) small molecule antagonists, cell-based qHTS assay (AID 1963586); further: nearly all actives have a fitted effect of over 45% in size
Method in brief: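 Antagonist-mode intracellular calcium assay: DOI (4 nM) added after 5 min compound pre-incubation at room temperature to dye-loaded HTR2A-CHO cells. Fluorescence followed for 3 min, sampled every second.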

[14] = cAMP Responsive Elements (CRE) small molecule agonists, cell-based qHTS assay (AID 1963590)
Method in brief: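 CRE-bla HEK 293T cells in DMEM with 10% dialyzed FBS, NEAA, pyruvate and 25 mM HEPES were plated 18 h at 37 C/5% CO2, then exposed to compounds in DMSO for 3 h before LiveBLAzer B/G FRET substrate addition.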

[15] = cAMP Responsive Elements (CRE) small molecule antagonists, cell-based qHTS assay (AID 1963591; active means well fitted inhibition curve with a large enough effect in the signal ratio in the repeat runs, not every such curve was filed as active; the % refers to the signal ratio)
Method in brief: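 CRE-bla HEK293T cells were plated 18 h at 37 °C/5% CO2, pinned with compound in DMSO, then stimulated with NKH477 at 0.25 uM final for 3 h. LiveBLAzer B/G FRET substrate was added and plates incubated 2 h at room temperature.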

[16] = target: D(2) dopamine receptor (Homo sapiens) (UniProt P14416); test: Dopamine D2 receptor (DRD2) small molecule agonists, cell-based qHTS assay (AID 1963594); further: nearly all actives have a fitted effect of over 35% in size
D(2) dopamine receptor (Homo sapiens), sequence (P14416 whole entry, looked up): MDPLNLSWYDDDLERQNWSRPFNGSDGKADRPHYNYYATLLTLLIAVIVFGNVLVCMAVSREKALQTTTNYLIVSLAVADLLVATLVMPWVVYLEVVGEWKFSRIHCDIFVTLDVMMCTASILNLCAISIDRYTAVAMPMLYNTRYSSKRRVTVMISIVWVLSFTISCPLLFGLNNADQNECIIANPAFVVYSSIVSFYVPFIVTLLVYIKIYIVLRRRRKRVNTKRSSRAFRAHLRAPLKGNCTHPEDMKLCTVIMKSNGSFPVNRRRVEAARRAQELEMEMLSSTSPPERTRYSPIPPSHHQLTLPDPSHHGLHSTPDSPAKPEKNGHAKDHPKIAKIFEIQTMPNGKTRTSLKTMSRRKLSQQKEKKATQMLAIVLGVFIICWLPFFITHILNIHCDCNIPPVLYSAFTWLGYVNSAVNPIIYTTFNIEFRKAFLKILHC
Method in brief: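 cAMP accumulation in DRD2-HEK293 cells measured by HTRF after 1 h detection; compounds added 10 min before NKH477 (200nM […]) forskolin-analogue stimulation, 30 min at room temperature, with Ro20-1724 present at 0.1 mM final.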

[17] = target: D(2) dopamine receptor (Homo sapiens) (UniProt P14416); test: Dopamine D2 receptor (DRD2) small molecule antagonists, cell-based qHTS assay (AID 1963595; active means well fitted inhibition curve with a large enough effect in the signal ratio in the repeat runs, with a control signal flat; the % refers to the signal ratio)
Method in brief: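 Antagonism was scored as restored cAMP in HEK293-DRD2 cells. These cells were stimulated with 200 nM NKH477 and 12 nM quinpirole for 30 min at room temperature, in the presence of 0.1 mM Ro20-1724.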

[18] = target: KiSS-1 receptor (Homo sapiens) (UniProt Q969F8); test: Human kisspeptin (KISS1R) small molecule agonists, calcium flux assay in KISS1R-HEK293 cells (AID 1920064; active means well fitted curve in the direction sought with a large enough effect in the repeat runs; an effect the other way counts as inactive or inconclusive)
KiSS-1 receptor (Homo sapiens), sequence (Q969F8 whole entry, looked up): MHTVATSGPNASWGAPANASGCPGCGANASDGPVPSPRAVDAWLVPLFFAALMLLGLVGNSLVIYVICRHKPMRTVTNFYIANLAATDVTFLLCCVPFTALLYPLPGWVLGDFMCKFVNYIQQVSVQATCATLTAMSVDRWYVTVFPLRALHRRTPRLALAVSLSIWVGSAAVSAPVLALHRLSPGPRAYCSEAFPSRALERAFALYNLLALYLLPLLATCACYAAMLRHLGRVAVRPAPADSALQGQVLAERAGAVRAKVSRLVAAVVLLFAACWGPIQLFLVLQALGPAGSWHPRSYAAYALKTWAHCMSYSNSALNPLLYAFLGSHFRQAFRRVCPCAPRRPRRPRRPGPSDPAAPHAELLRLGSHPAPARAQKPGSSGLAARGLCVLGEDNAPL
Method in brief: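 HEK293 cells stably expressing human KISS1R were plated 18 h at 37 °C, loaded with calcium dye for 1 h at 37 °C, then given compound by pin tool. Fluorescence (Ex/Em 480/540) was read kinetically for 3 min.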

[19] = p53 small molecule agonists, cell-based qHTS assay with rat liver microsomes (AID 1963578)
Method in brief: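 Agonist mode in p53RE-bla reporter cells, with compounds co-incubated 16 h at 37 C alongside 0.5 mg/mL rat liver microsomes and 0.5 mg/mL NADPH (final), followed by a 2 h LiveBLAzer detection step.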

[20] = p53 small molecule agonists, cell-based qHTS assay (AID 1963582; active means well fitted activation curve with a large enough effect in the signal ratio in the repeat runs, not every such curve was filed as active; the % refers to the signal ratio; further: potency means the concentration at half of the fitted maximal effect)
Method in brief: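 p53RE-bla beta-lactamase reporter cells rested 5 h at 37 C/5% CO2, then received compounds in DMSO by pin transfer and were incubated 16 h at 37 C. LiveBLAzer B/G FRET substrate was loaded for 2 h at room temperature before fluorescence reading.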

Measured: Potency

CCC(C)(NC(=O)c1cc(Cl)c(C)c(Cl)c1)C(=O)CCl (stereo unspecified)
inactive: [3] | [4] | [5] | [6] | [7] | [8] | [10] | [11] | [12]
active: [1] 24.5 µM | [2] 1.54 µM | [9] 49.3 µM

NNCc1ccccc1
not listed: [4] | [5] | [9] | [18] | [19] | [20]
inactive: all other assays above

N#CNC#N
not listed: [3] | [8] | [15]
inactive: all other assays above

CNC(=O)/C=C(\C)OP(=O)(OC)OC
not listed: [3] | [5] | [6] | [7] | [19] | [20]
inactive: all other assays above

Nc1cc(Cl)ccc1O
active: [2] 52.7 µM
not listed: [3] | [8] | [20]
inactive: all other assays above

SCc1ccco1
active: [2] 68.6 µM
not listed: [3] | [8] | [12] | [13] | [14] | [19] | [20]
inactive: all other assays above

Oc1ccc(I)cc1
not listed: [3] | [5] | [8] | [14] | [15]
inactive: all other assays above

Oc1ccc(C2(c3ccc(O)cc3)c3ccccc3-c3ccccc32)cc1
active: [1] 30.6 µM | [2] 0.969 µM | [6] 32.4 µM | [8] 45.8 µM
inactive: [18] | [4] | [5] | [19] | [9] | [10] | [11] | [12] | [16]

[CH3][Hg][Cl]
active: [1] 6.09 µM | [2] 2.43 µM | [20] 36.3 µM | [9] 38.8 µM
not listed: [3] | [12] | [14] | [16] | [19]
inactive: all other assays above

O=C(O)COc1ccc(Cl)cc1
not listed: [3] | [5] | [13] | [14] | [15] | [16] | [20]
inactive: all other assays above

CCCCc1ccc(O)cc1
not listed: [3] | [8] | [10] | [11] | [14] | [19]
inactive: all other assays above

CN=CNc1ccc(C)cc1C
not listed: [3] | [6] | [8] | [9] | [12] | [17]
inactive: all other assays above

COC12CC[C@@]3(C[C@@H]1C(C)(O)C(C)(C)C)[C@H]1Cc4ccc(O)c5c4[C@@]3(CCN1CC1CC1)[C@H]2O5 (stereo partly specified)
active: [1] 30.4 µM | [10] 33.2 µM
inactive: [2] | [18] | [4] | [5] | [8] | [12]

Oc1c(Br)c(Br)c(Br)c(Br)c1Br
active: [1] 30.8 µM | [6] 23.1 µM | [10] 30 µM
not listed: [3] | [8] | [9] | [13] | [14] | [15]
inactive: all other assays above

COC(=O)N(C(=O)N1COC2(C(=O)OC)Cc3cc(Cl)ccc3C2=N1)c1ccc(OC(F)(F)F)cc1 (stereo unspecified)
not listed: [3] | [4] | [7] | [13] | [19]
inactive: all other assays above

CCOc1cccc(C2(N3CCN(c4ccccc4)CC3)CCC(C)CC2)c1 (stereo unspecified)
not listed: [3] | [5] | [9] | [10] | [11] | [13] | [19]
inactive: all other assays above

C[C@@H]1CC2=CC(=O)CC[C@@H]2[C@H]2CC[C@@]3(C)[C@@H](CC[C@]3(C)O)[C@@H]21
not listed: [3] | [6] | [9] | [14] | [15]
inactive: all other assays above
